# Hits are enriched below; roughly 3.2% of the tested compounds scored in any of these assays.
# MEKK2wt PB1 HTS: modulators of MEK5 binding to wildtype MEKK2, primary screen, biochemical, multiplex bead flow cytometry, Alexa488-MEK5; AID 1531, 2009; hit rate 1.1% among 290,000; Alexa488-MEK5 binding to MEKK2 WT; actives lie on both sides; binding response (% of control), % at 10 µM; Mitogen-activated protein kinase kinase kinase 2 (Homo sapiens), Q9Y2U5; in the data active = binding response below about 67% or above about 130%
# MEKK2mut PB1 HTS: MEK5 binding signal on mutant MEKK2 PB1, primary screen, biochemical, multiplex bead flow cytometry, Alexa488-MEK5 | hit rate 0.35% among 290,000 | percent response, % at 10 µM | Alexa488-MEK5 binding to MEKK2 mutant; in the data active = percent response above about 24%, passing the limit was not always enough
# NRP1-CendR mod: modulators of CendR peptide binding to NRP-1, primary screen, biochemical, fluorescence polarization, uHTS; AID 602438, 2012; FAM-RPARPAR peptide binding to NRP-1; inhibition, % at 25 µM; Neuropilin-1 (Homo sapiens), O14786; hit rate 0.85% among 360,000;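 active = inhibition or corrected inhibition above about 18%, plus a signal ratio from 0.5 to 1.5, limit read from the data, passing the limit was not always enough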
# Target sequence (O14786 whole entry, looked up): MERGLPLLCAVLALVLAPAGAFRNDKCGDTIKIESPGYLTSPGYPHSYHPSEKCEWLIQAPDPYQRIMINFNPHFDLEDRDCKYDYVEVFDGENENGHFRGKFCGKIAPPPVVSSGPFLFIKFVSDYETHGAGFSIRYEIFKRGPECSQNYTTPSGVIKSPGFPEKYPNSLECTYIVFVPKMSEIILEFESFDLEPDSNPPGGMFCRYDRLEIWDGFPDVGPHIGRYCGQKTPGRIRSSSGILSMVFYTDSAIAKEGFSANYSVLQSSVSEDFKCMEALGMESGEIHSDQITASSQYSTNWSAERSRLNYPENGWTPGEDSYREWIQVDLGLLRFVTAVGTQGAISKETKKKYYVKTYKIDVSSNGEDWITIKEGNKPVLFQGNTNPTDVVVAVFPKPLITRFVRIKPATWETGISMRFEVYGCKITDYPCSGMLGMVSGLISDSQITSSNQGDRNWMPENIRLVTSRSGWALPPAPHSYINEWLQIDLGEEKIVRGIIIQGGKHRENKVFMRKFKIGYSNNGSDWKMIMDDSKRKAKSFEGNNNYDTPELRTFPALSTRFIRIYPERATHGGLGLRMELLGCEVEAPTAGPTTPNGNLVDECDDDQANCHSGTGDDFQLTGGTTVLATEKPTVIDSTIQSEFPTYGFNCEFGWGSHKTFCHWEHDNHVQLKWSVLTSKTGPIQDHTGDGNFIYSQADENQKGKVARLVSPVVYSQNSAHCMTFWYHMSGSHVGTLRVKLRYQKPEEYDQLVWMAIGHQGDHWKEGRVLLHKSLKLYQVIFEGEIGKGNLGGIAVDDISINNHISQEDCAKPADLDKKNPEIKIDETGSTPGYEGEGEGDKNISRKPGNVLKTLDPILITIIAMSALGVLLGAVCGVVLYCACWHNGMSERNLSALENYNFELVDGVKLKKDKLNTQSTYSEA
# MEKK3 PB1 HTS: modulators of MEKK3-MEK5 PB1 binding, primary screen, biochemical, wildtype MEKK3, multiplex bead flow cytometry, Alexa488-MEK5. AID 1529, 2009. binding response (% of control), % at 10 µM. hit rate 1.4% among 290,000. bead-based flow cytometry, Alexa488-MEK5 binding to MEKK3; actives lie on both sides; 0 = blocked by unlabeled MEK5, 100 = vehicle;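 active = binding response more than 3 SD above or below the average of its plate-row segment, actives on both sides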;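 also: Alexa488 bead fluorescence after subtracting the streptavidin-only scavenger bead signal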
# SKN-1 block: suppressors of acrylamide-induced Pgst-4::GFP reporter in worms, primary screen, SKN-1 inhibitor project, whole organism, uHTS, GFP/RFP fluorescence ratio, strain VP596; C. elegans VP596 Pgst-4::GFP/RFP ratio, 24 h; inhibition, % at 21.8 µM; hit rate 0.49% among 360,000; AID 624304, 2012;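 active = interference check ratio from 0.5 to 1.5 plus GFP to RFP signal ratio inhibition reaching or exceeding a fixed threshold, cut at about 30% in these data, passing the limit was not always enough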
# * = called active by the depositor; . = not tested or not shown.
SMILES,MEKK2wt PB1 HTS,MEKK2mut PB1 HTS,NRP1-CendR mod,MEKK3 PB1 HTS,SKN-1 block
COC/C=C/C1=CC2=CC(=O)C(C)(OC(=O)c3cnc4ccccc4n3)C(=O)C2=CN1CCOC (stereo not drawn),101,-1,32*,103,19
Cc1cccc2c1-c1sc(C(=O)N3CCCCC3)cc1CO2,99,1,-7,97,32
CC1CCN(CC(=O)Nc2ccccc2-c2ccccc2)CC1,99,2,36*,97,6
Cc1cnc(NC(=O)C(C)N2C(=O)C3CC=CCC3C2=O)s1 (stereo not drawn),98,-2,3,98,-38
Clc1ccc(-c2noc(/C=C/c3ccccc3)n2)cc1,98,5,2,106,1
COc1cccc2cc(C(=O)C3=C(O)C(=O)N(c4cc(C)on4)C3c3cccs3)oc12 (stereo not drawn),-11*,2,-55,100,24
Cc1ccc(S(=O)(=O)N(C)C)cc1NC(=O)c1cc(S(=O)(=O)N2CCCCC2)ccc1N1CCOCC1,.,.,-2,.,-3
OC(CNC1CCCC1)COc1ccc(-c2ccccc2)cc1 (stereo not drawn),136,21,-6,108,43*
O=C(COc1ccc2c3c(c(=O)oc2c1)CCCC3)N1CCN(c2ccccc2)CC1,108,9,8,106,-5
CCCCCNC(=O)c1ccccc1SC,101,5,-10,100,35*
c1cnc2ccc(-c3ccc4ncccc4c3)cc2c1,111,1,-6,107,74*
CCCS(=O)(=O)NC(=O)C1(C)CCN(C(=O)c2cc(F)cc(F)c2)C1 (stereo not drawn),.,.,5,.,-13
CCSC1=N/C(=C\c2ccc(C(=O)O)cc2)C(=O)S1,110,1,-19,106,9
Cc1ccc(S(=O)(=O)N2CCN(C(=O)CSCc3ccc(C(C)C)cc3)CC2)cc1,.,.,0,.,-5
Cc1cccc(N2C(=O)C(Cl)=C(Nc3c(C)n(C)n(-c4ccccc4)c3=O)C2=O)c1C,79,-7,26*,78,-3
CCN(CC)C(=O)C1=C(C)N(Cc2ccccc2)C(=O)C(CC(=O)NC2CC2)C1 (stereo not drawn),.,.,3,.,-6
O=C(OCc1ccccc1)N1CCC2CC1c1cc(/C=C/CCCSc3ncccn3)ccc12 (stereo not drawn),.,.,4,.,-9
Cn1c(=O)c(-c2ccccc2)nn2c3ccccc3nc12,103,-1,-6,104,-2
CC(C)C[C@@H](CNC(=O)OC(C)(C)C)NC(=O)c1nc[nH]c1C(=O)N[C@@H](CC(C)C)C(=O)CNC[C@H](CC(C)C)NC(=O)c1nc[nH]c1C(=O)N[C@@H](Cc1c[nH]c2ccccc12)C(=O)OC(C)(C)C,.,.,23*,.,21
CC1CCc2c(C(=O)Nc3ccccn3)csc2C1 (stereo not drawn),82,-26,8,90,29
O=C(OCc1ccccc1)N1C[C@H](O)[C@H](O)C[C@@H]1c1c(Cl)cccc1Br,.,.,20*,.,4
c1ccc2c(Nc3nc4c(s3)CCCC4)cccc2c1,111,6,-1,102,45*
FC(F)(F)c1ccccc1Cc1c(-c2ccco2)nc2ccc(Br)cn12,.,.,-23,.,-5
COC(=O)c1c(NC(=O)CN2CCN(Cc3ccc4c(c3)OCO4)CC2)sc(C)c1C,125,7,3,111,36*
C[C@H]1CN=C(N(C)C)N1CCC1CCCCC1,.,.,30*,.,-6
SMILES,MEKK2wt PB1 HTS,MEKK2mut PB1 HTS,NRP1-CendR mod,MEKK3 PB1 HTS,SKN-1 block
Cn1c(C(=O)O)c(S(=O)(=O)c2ccc(Cl)cc2)c2ccccc21,98,4,-2,101,20
O=C(N/N=C/c1cccc2ccccc12)c1cc(C2CC2)[nH]n1,103,2,22*,105,6
CN(c1ccc([N+](=O)[O-])cc1)c1cc2c(c3c1ccn3C)C1CCC2C1 (stereo not drawn),.,.,3,.,12
Clc1ccccc1/C=C/c1nc(-c2cccnc2)no1,102,0,-25,104,39*
O=c1c(-c2ccc(Br)cc2)coc2c(CN3CCOCC3)c(O)ccc12,95,-1,-1,98,35*
O=C(CCn1cnc(-c2ccccc2)c1-c1ccccc1)N/N=C/c1ccc(O)cc1,95,2,-6,77,6
CC1(Cc2ccc(F)c(Cl)c2)C(=O)Nc2c(Cl)cccc21 (stereo not drawn),.,.,25*,.,13
Cc1ccn(C(=O)c2cc3c(C)nn(-c4ccccc4)c3s2)n1,97,4,28*,100,-22
COc1cc(/C=C2/SC(=O)N(Cc3ccccc3Cl)C2=O)ccc1OCc1ccncc1,95,1,21*,97,3
Brc1ccc(-c2nc(-c3ccncc3)no2)o1,93,-4,3,98,49*
COc1ccc(CCNC(=O)c2ccc(CSc3ccc(Cl)cc3)o2)cc1OC,.,.,-9,.,1
COc1ccc(OC)c(/C=C/C(=O)OCC(=O)NCc2ccccc2)c1,.,.,32*,.,-13
O=C1c2cccc3cc([N+](=O)[O-])cc(c23)C(=O)N1CCN1CCCC1,98,3,30*,92,4
CC(=O)NCC(=O)OC(C)C(=O)Nc1ccc(C(C)=O)cc1 (stereo not drawn),98,-3,0,101,-10
Cc1cccc(Oc2ccc(Cl)cc2N)c1,101,-1,29*,116,-5
CCN(CC)C(=O)c1sc(NC(=O)Cc2ccc(OC)cc2)c(C#N)c1C,104,5,2,104,45*
CCOC(=O)c1c(-c2ccccc2)oc2ccc(OCC(=O)NNC(=O)CCCC(=O)O)cc12,107,0,12,107,-9
CN(C)/C=C/c1c([N+](=O)[O-])c2ccc(O)cc2n1-c1ccccc1,65,-44,33*,63,7
CC(/C=N/N1CCN(c2ccccc2)CC1)=C\c1ccccc1,98,2,-10,97,4
Cc1ccc(-n2nnnc2-c2cnc(-c3cccnc3)nc2C(F)(F)F)cc1,89,-5,20*,93,-19
CCc1ccccc1NC(=O)NC1CC2CCC(C1)N2Cc1ccco1 (stereo not drawn),97,-3,20*,94,6
CCOCCCNC(=O)C(c1ccc(Cl)cc1)N1CCC2(CC1)OCCO2 (stereo not drawn),112,3,5,113,37*
OCC1OC(c2ccccc2)OC2COC(c3ccccc3)OC12 (stereo not drawn),.,.,-7,.,4
O=c1nc2s/c(=C\c3ccc(-c4ccccc4[N+](=O)[O-])o3)c(=O)n2nc1-c1ccccc1,97,-2,36*,109,11
O=C(CSc1nnc(COc2ccc(Cl)cc2)o1)NC1CC2CCC1C2 (stereo not drawn),100,-1,6,103,39*
CCC(=O)Nc1nc(C)c(Oc2ccccc2)c(=O)[nH]1,106,11,24*,108,-8
COCCCNc1nc(CC(C)C)nc2c1nnn2Cc1ccccc1,109,1,-6,110,11
CCC1CSC(Nc2ccc(C(=O)/C=C/c3cccc(C)c3)cc2)=N1 (stereo not drawn),122,19,-10,99,54*
